# In PMC4336329 (PLoS ONE, 2015):
# The whole screen tested about 310,000 compounds, of which about 2,200 (0.71%) showed an effect of 50% or more. The effect is printed as a negative number. This is one part of a sample in which strong results are shown more often than they occur.
# Target: human ether-à-go-go-related gene (hERG) potassium channel (human, UniProt Q12809)
# Test: primary screen, population patch clamp on CHO cells stably expressing hERG; higher = less effect of the substance
# Chain of human ether-à-go-go-related gene (hERG) potassium channel (Q12809 whole entry, looked up): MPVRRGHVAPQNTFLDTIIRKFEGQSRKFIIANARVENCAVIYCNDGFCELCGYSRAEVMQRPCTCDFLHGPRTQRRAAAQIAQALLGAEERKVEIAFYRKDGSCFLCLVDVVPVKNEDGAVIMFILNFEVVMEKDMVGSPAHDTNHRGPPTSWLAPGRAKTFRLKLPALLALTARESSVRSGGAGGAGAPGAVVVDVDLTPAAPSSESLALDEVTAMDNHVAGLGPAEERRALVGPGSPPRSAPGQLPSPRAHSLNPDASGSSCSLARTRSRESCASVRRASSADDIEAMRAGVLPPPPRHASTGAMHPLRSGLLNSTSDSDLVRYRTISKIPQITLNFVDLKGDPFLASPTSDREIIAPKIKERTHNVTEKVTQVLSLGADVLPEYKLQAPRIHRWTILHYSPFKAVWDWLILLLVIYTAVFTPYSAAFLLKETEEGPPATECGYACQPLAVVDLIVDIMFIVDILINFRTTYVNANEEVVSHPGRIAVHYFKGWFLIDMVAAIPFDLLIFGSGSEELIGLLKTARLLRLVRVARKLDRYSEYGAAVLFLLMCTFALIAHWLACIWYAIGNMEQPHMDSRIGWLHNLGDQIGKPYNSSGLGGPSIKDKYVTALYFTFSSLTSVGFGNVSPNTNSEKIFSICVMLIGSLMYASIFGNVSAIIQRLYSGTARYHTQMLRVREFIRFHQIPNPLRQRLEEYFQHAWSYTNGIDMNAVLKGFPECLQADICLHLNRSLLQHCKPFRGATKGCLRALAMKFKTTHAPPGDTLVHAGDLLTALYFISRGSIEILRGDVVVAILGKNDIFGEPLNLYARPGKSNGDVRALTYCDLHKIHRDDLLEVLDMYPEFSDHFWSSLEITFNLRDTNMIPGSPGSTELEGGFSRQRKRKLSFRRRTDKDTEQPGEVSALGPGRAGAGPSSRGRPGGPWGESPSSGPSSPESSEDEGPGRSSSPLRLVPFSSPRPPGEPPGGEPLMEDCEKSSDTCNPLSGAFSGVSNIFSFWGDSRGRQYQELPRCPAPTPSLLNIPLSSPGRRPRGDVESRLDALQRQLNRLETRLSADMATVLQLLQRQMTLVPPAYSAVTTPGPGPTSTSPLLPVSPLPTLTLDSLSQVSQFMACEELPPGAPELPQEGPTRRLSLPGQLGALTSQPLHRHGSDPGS
row,Compound,"hERG current change (%, negative = inhibition) at 1uM [%]"
1,COCCCn1c(=N)c(C(=O)NCc2ccc3c(c2)OCO3)cc2c(=O)n3ccccc3nc21,-87.4
2,COc1ccc(CCN=Cc2c(C)[nH]n(-c3ccc([N+](=O)[O-])cc3)c2=O)cc1OC,7
3,O=C(NC1CCN(Cc2ccccc2)CC1)c1ccccc1,2.84
4,OCC1(CCc2ccccc2)CCCN(C/C=C/c2ccccc2)C1 (stereo not drawn),-53.6
5,CN(c1ccccc1)c1nc(N)c([N+](=O)[O-])c(N2CCCCC2)n1,7.57
6,CCOC(=O)N1CCN(C(=O)c2ccc([N+](=O)[O-])cc2Cl)CC1,6.8
7,Cl.OC(COCc1cccs1)CN1CCCCCC1 (stereo not drawn),-5.74
8,CCOC(=O)Cn1nnc(-c2cccc(OC)c2)n1,9.82
9,O=C(CN1CCN(C(=O)C2COc3ccccc3O2)CC1)Nc1ccc(F)cc1 (stereo not drawn),-63.5
10,Cc1ccc2c(CN3CCOCC3)cc(=O)oc2c1,-6.01
11,Cc1ccnc(NS(=O)(=O)c2cccs2)c1,12.9
12,CCCOc1ccc(OCCCCNC(C)CC)cc1.O=C(O)C(=O)O (stereo not drawn),1.92
13,COc1ccc(CN2C3CCCC2CC(NC(=O)c2cccc(F)c2)C3)cc1 (stereo not drawn),-85.9
14,COc1cc(OC)c(OC)cc1CN1CCCC(C(=O)c2ccc3c(c2)OCO3)C1 (stereo not drawn),-27.7
15,CCOC(=O)C1(CCc2ccccc2)CCN(Cc2ccc(C(=O)OC)cc2)CC1,-86.1
16,CCc1cccc(C)c1NC(=O)CC1Oc2ccc(C)cc2NC1=O (stereo not drawn),11.9
17,Cl.OCCNc1nc(N2CCCCC2)nc2ccccc12,-18.4
18,Cc1ccc(NS(=O)(=O)c2ccc(C(=O)N3CCN(c4ncccn4)CC3)cc2)cc1,1.36
19,O=C(c1ccccc1)C1CCN(CC(=O)N2CCN(c3ccccc3)CC2)CC1,10.9
20,Cc1cccc(C(=O)NCCC(=O)NCc2ccccc2F)c1,5.88
21,Cc1ccc(S(=O)(=O)Nc2ccc3c(c2)nc(CN2CCCC2)n3C)cc1,-9.18
22,COC(=O)C1C(=O)NCC1c1ccc(C)cc1 (stereo not drawn),11.9
23,COc1ccc(-c2[nH]ncc2CN2CCN(c3ccc(F)cc3)CC2)cc1,-4.53
24,O=C(CN1CCCC1)Nc1ccc(F)cc1,16.6
